{
  "source": "the supplement of paper PMC10515830",
  "note": "Structures can show the parent of a compound that is named as a salt.",
  "data": [
    {"tested_on": "Danio rerio larvae (5 dpf)", "assay": "difference in combined optomotor response to red, green and blue moving lines vs DMSO (percentage points); higher = stronger optomotor response than DMSO", "settings": "10 µM; exposure time 6 h", "summary_of_the_method": "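In 96-well plates, 48 wild-type zebrafish larvae aged 5 dpf per compound received 100 µL egg water with library compound at 10 µM final for 6 h. Three hours into this, a 3-h programme of moving lines and 100 ms, 400Hz tones ran at 28.5 ℃ while plates were photographed every 6 s. Z-LaP Tracker scored the behaviours, and each is given as the compound mean minus the vehicle control mean in percentage points.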", "values": [
      {"smiles": "COc1c(C)c2c(c(O)c1C/C=C(\\C)CCC(=O)O)C(=O)OC2", "note": "[Mycophenolic Acid]", "difference": 8.73},
      {"smiles": "CCCc1nc(C(C)(C)O)c(C(=O)OCc2oc(=O)oc2C)n1Cc1ccc(-c2ccccc2-c2nnn[nH]2)cc1", "note": "[Olmesartan Medoxomil]", "difference": 0.0218},
      {"smiles": "Cc1ccc(N(CC2=NCCN2)c2cccc(O)c2)cc1", "note": "[Phentolamine (mesylate)]", "difference": -2.55},
      {"smiles": "CNCCCC12CCC(c3ccccc31)c1ccccc12", "note": "[Maprotiline (hydrochloride)]", "difference": 2.3},
      {"smiles": "CC=CC(=O)N(CC)c1ccccc1C", "note": "[Crotamiton]", "difference": -3.13},
      {"smiles": "CCCCN1C[C@H](O)[C@@H](O)[C@H](O)[C@H]1CO", "note": "[N-Butyldeoxynojirimycin (hydrochloride)]", "difference": 4.55},
      {"smiles": "CCCCC(C)(O)C/C=C/[C@H]1[C@H](O)CC(=O)[C@@H]1CCCCCCC(=O)OC", "note": "(mixture of isomers) [Misoprostol]", "difference": -1.41},
      {"smiles": "CCCCc1ncc(/C=C(\\Cc2cccs2)C(=O)O)n1Cc1ccc(C(=O)O)cc1", "note": "[Eprosartan (mesylate)]", "difference": 5.89},
      {"smiles": "CC(=O)OCC(=O)[C@@]12OC3(CCCC3)O[C@@H]1C[C@H]1[C@@H]3CCC4=CC(=O)C=C[C@]4(C)[C@@]3(F)[C@@H](O)C[C@@]12C", "note": "[Amcinonide]", "difference": 4.08},
      {"smiles": "CN1C(=O)CC(C)(c2ccccc2)C1=O", "note": "(centres undefined) [Methsuximide]", "difference": 10.3},
      {"smiles": "CC[C@H](Nc1ncnc2[nH]cnc12)c1nc2cccc(F)c2c(=O)n1-c1ccccc1", "difference": 2.36},
      {"smiles": "CN(C)CCCN1c2ccccc2Sc2ccc(Cl)cc21", "note": "[Chlorpromazine (hydrochloride)]", "difference": 6.64},
      {"smiles": "Clc1ccc2c(c1)C(N1CCNCC1)=Nc1ccccc1O2", "note": "[Amoxapine]", "difference": 12.4},
      {"smiles": "C=C1CC[C@H](O)C/C1=C/C=C1\\CCC[C@]2(C)[C@@H]([C@H](C)/C=C/[C@H](C)C(C)C)CC[C@@H]12", "note": "[Vitamin D2]", "difference": 8.48},
      {"smiles": "Cc1cc2nc3c(=O)[nH]c(=O)nc-3n(C[C@H](O)[C@H](O)[C@H](O)COP(=O)(O)O)c2cc1C", "note": "[Riboflavin 5'-monophosphate (sodium salt hydrate)]", "difference": -0.41},
      {"smiles": "CNS(=O)(=O)CCc1ccc2[nH]cc(C3CCN(C)CC3)c2c1", "note": "[Naratriptan (hydrochloride)]", "difference": -2.72},
      {"smiles": "Cc1ccc(/C(=C\\CN2CCCC2)c2cccc(/C=C/C(=O)O)n2)cc1", "note": "[Acrivastine]", "difference": -3.37},
      {"smiles": "COC(=O)C1=C(C)NC(C)=C(C(=O)OCCN(C)Cc2ccccc2)C1c1cccc([N+](=O)[O-])c1", "note": "(centres undefined) [Nicardipine (hydrochloride)]", "difference": -6.14},
      {"smiles": "C[C@H](CS)C(=O)N1CCC[C@H]1C(=O)O", "note": "[Captopril]", "difference": 1.64},
      {"smiles": "NCCNCCNCCN", "note": "[Trientine (hydrochloride)]", "difference": -9.36},
      {"smiles": "COc1ccc2c(O[C@@H]3C[C@H]4C(=O)N[C@]5(C(=O)NS(=O)(=O)C6CC6)C[C@H]5/C=C\\CCCCN(C)C(=O)[C@@H]4C3)cc(-c3nc(C(C)C)cs3)nc2c1C", "note": "[Simeprevir (sodium salt)]", "difference": 8.38},
      {"smiles": "C[C@H](N[C@@H](CCc1ccccc1)C(=O)O)C(=O)N1CCC[C@H]1C(=O)O", "note": "[Enalaprilat (hydrate)]", "difference": 1.55},
      {"smiles": "Cc1nnc(SCC2=C(C(=O)O)N3C(=O)[C@@H](NC(=O)Cn4cnnn4)[C@H]3SC2)s1", "note": "[Cefazolin (sodium salt)]", "difference": 5.77},
      {"smiles": "O=C(O)C1(C(=O)O)CCC1.[NH2-].[NH2-].[Pt+2]", "note": "[Carboplatin]", "difference": -2.73},
      {"smiles": "C[N+](C)(C)CCOC(N)=O", "note": "[Carbamoylcholine (chloride)]", "difference": 1.31},
      {"smiles": "C[C@]12CCC(=O)C=C1CC[C@@H]1[C@@H]2[C@@H](O)C[C@@]2(C)[C@H]1CC[C@]2(O)C(=O)CO", "note": "[Hydrocortisone]", "difference": 9.96},
      {"smiles": "COC(=O)N[C@H](C(=O)N1CCC[C@H]1c1ncc(-c2ccc(-c3ccc(-c4cnc([C@@H]5CCCN5C(=O)[C@@H](NC(=O)OC)C(C)C)[nH]4)cc3)cc2)[nH]1)C(C)C", "note": "[Daclatasvir]", "difference": -0.609},
      {"smiles": "CC(C)(C)NC(=O)[C@H]1CC[C@H]2[C@@H]3CC[C@H]4NC(=O)C=C[C@]4(C)[C@H]3CC[C@]12C", "note": "[Finasteride]", "difference": 9},
      {"smiles": "CO[C@H]1C[C@@H]2CC[C@@H](C)[C@@](O)(O2)C(=O)C(=O)N2CCCC[C@H]2C(=O)O[C@H]([C@H](C)C[C@@H]2CC[C@@H](OCCO)[C@H](OC)C2)CC(=O)[C@H](C)/C=C(\\C)[C@@H](O)[C@@H](OC)C(=O)[C@H](C)C[C@H](C)/C=C/C=C/C=C/1C", "note": "[Everolimus]", "difference": 5.32}
    ]}
  ]
}
